# Paper PMC5540273 (PLoS ONE, 2017)
# Assays:
# Details in all cases: concentration: 1 μM, replicates: in singlicate; n = 1
# CSK = test system: CSK
# CSNK1A1L = test system: CSNK1A1L
# CSNK1A1 = test system: CSNK1A1
# CSNK1D = test system: CSNK1D
# CSNK1E = test system: CSNK1E
# CSNK1G1 = test system: CSNK1G1
# CSNK1G2 = test system: CSNK1G2
# CSNK1G3 = test system: CSNK1G3
# CSNK2A1 = test system: CSNK2A1
# CSNK2A2 = test system: CSNK2A2
# CTK = test system: T1, CTK
# T1 construct: gene MATK
# DAPK1 = test system: DAPK1
# DAPK2 = test system: DAPK2
# DAPK3 = test system: DAPK3
# DCAMKL1 = test system: T2, DCAMKL1
# T2 construct: gene DCLK1
# DCAMKL2 = test system: T3, DCAMKL2
# T3 construct: gene DCLK2
# DCAMKL3 = test system: T4, DCAMKL3
# T4 construct: gene DCLK3
# DDR1 = test system: DDR1
# DDR2 = test system: DDR2
# DLK = test system: T5, DLK
# T5 construct: gene MAP3K12
# 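Also: KINOMEscan kinase panel screen.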
Compound,%Inh (CSK) [%],%Inh (CSNK1A1L) [%],%Inh (CSNK1A1) [%],%Inh (CSNK1D) [%],%Inh (CSNK1E) [%],%Inh (CSNK1G1) [%],%Inh (CSNK1G2) [%],%Inh (CSNK1G3) [%],%Inh (CSNK2A1) [%],%Inh (CSNK2A2) [%],%Inh (CTK) [%],%Inh (DAPK1) [%],%Inh (DAPK2) [%],%Inh (DAPK3) [%],%Inh (DCAMKL1) [%],%Inh (DCAMKL2) [%],%Inh (DCAMKL3) [%],%Inh (DDR1) [%],%Inh (DDR2) [%],%Inh (DLK) [%]
O=C1NC(=O)C(c2ccc(Cl)cc2)=C1Nc1cccc(Cl)c1 [SB-317651],0,16,22,0,0,0,0,88,0,0,16,8,0,18,18,0,17,0,16,16
COc1ccc(Nc2nccc(-c3ccc(NC(=O)c4cc5cc(F)ccc5[nH]4)cc3)n2)cc1 [GSK1229496],0,0,0,0,21,0,0,17,0,0,0,55,5,1,11,0,0,63,26,36
CNCc1ccc2nc(NC(=O)c3ccc(C(C)(C)C)cc3)cn2c1,0,0,2,11,3,9,0,87,42,4,45,0,0,1,15,4,24,9,24,27
Cc1cnc(N)c(/C=C/c2cncc(C(=O)NCCc3ccc(Cl)cc3Cl)c2)c1.Cl [GSK190937],0,0,0,34,20,24,2,3,0,0,0,10,7,11,4,0,23,–,79,25
CNC(=O)c1ccc(C)c(-n2c(C)cc(OCc3ccc(F)cc3F)c(Br)c2=O)c1,0,0,4,0,6,0,0,25,0,0,0,0,0,0,0,0,0,0,0,0
Cc1nccc(-c2c(-c3ccc(F)cc3)ncn2CCCN2CCOCC2)n1.Cl [SB-282975],0,21,51,95.6,88,4,6,2,1,9,0,0,99.3,0,0,2,3,0,0,0
O=C(Nc1n[nH]c2nc(-c3cccs3)c(Br)cc12)C1CC1 [SB-735297],12,6,0,0,0,0,0,17,26,51,13,0,0,0,0,0,0,0,0,0
CN1c2ccc(-c3ccc(C(N)=O)cc3)cc2-c2[nH]ncc2S1(=O)=O,0,0,3,1,1,0,0,0,0,1,0,54,18,26,7,0,0,0,28,0
O=c1cc(N2CCOCC2)nc2n(Cc3cccc(Cl)c3Cl)c3ccccc3n12 [GSK2299009],21,11,0,19,41,8,0,17,11,31,0,13,0,11,12,7,10,22,0,0
CNc1nc(-c2ccc3c(N)n[nH]c3c2)cc(N2C[C@@H](C(=O)Nc3ccccc3)CC[C@H]2C)n1 [GSK2298859],0,6,0,15,36,16,0,28,2,3,0,11,30,43,53,11,76,6,8,11
CNc1nc(-c2ccc3c(N)n[nH]c3c2)cc(N2C[C@@H](C(=O)NC3CCCCC3)OC[C@H]2C)n1 [GSK2375584],1,16,66,41,38,2,4,26,1,8,0,26,34,40,24,0,31,15,36,37
CC(=O)c1cccc(NC(=O)NC2CCN(c3ccnc(Nc4ccc(F)cc4)n3)C2)c1 (stereo not shown) [GSK1379710],5,0,0,27,18,12,0,25,16,15,0,15,2,26,6,11,14,20,7,29
CC(C)c1cc(-c2ccc3c(N)n[nH]c3c2)nc(N)n1 [GSK2250882],0,0,0,0,7,10,0,25,0,10,0,9,6,25,2,0,0,0,4,21
